Bioassay records: PubChem, National Center for Advancing Translational Sciences (NCATS)
Hits are enriched below; roughly 8% of the tested compounds scored in any of these assays.
Gal4-VP16 FLuc = Gal4-VP16 reporter inhibition counter-screen. Potency, µM (highest dose often 53.6 µM), hits mostly inhibitors. actives 3.5% (n = 310,000). AID 2546. Drosophila S2 Gal4-VP16 UAS-luciferase, luminescence, 20 h;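 also: Gal4-VP16 expression switched on by copper sulfate through the metallothionein promoter; nearly all actives have a fitted effect of over 50% in size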
ELG1 DNA repair = ELG1-dependent DNA repair inhibition. HEK293T ELG1-luciferase reporter, luminescence, 16 h; DNA damage induced by 5-fluorouridine. Potency, µM (titrated, usually from 46.1 µM), hits mostly inhibitors. actives 2.3% (n = 330,000); also: nearly all actives have a fitted effect of over 55% in size
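Step one: seed 2,000 cells per well. Step two: pin-transfer compound or DMSO alongside 5-fluorouridine. Step three: incubate 16 hr, 37 °C, 5% CO2. Step four: add ONE-Glo, wait 30 min, read luminescence.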
TSHR antagonist = antagonists of human thyroid stimulating hormone receptor; AID 504810; TSHR-expressing cells, TSH-stimulated cAMP HTRF, 2 h; stronger effect = lower value; activity change, negative = inhibition, % at 11.5 µM; actives 0.2% (n = 330,000); P16473;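 active = activity change below a set negative limit, meaning inhibition stronger than a set level, cut at about -70% in these data; inconclusive = activity change between two set negative limits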
Target sequence (P16473 whole entry, looked up): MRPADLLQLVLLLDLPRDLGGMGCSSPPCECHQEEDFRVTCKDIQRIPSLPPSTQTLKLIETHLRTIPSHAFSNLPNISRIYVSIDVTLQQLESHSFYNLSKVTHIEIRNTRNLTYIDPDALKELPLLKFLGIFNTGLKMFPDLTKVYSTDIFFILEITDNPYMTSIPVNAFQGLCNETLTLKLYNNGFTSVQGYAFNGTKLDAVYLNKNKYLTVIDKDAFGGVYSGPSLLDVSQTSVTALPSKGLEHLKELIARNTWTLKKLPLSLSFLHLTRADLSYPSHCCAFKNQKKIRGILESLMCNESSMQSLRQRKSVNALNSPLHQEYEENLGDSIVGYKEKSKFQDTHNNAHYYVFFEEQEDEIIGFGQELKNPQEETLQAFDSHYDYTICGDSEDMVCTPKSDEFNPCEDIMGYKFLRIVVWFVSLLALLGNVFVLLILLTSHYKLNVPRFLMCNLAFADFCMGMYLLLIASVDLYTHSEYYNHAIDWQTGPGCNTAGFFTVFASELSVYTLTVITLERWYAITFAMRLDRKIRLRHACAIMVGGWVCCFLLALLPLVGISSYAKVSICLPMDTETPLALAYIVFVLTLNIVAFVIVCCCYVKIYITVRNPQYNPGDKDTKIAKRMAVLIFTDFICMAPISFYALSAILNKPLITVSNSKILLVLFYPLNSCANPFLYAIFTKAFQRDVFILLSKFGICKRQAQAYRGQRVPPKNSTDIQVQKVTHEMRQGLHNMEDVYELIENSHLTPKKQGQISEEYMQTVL
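TSHR-expressing cells were treated with compounds, then stimulated with TSH at EC80 (4nM final) for 2 hours at 37 deg C. Cellular cAMP was measured by HTRF competition between lysate cAMP and cAMP-d2 for a cryptate-labelled anti-cAMP antibody.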
RORg inh = inhibitors of mouse ROR gamma transcriptional activity | Drosophila S2 Gal4-RORgamma UAS-luciferase reporter, 20 h | P51450 | actives 5.4% (n = 310,000) | AID 2551 | Potency, µM (doses to about 53.6 µM), actives largely listed as inhibitors; also: nearly all actives have a fitted effect of over 60% in size
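Compounds are pin-transferred onto Drosophila Schneider cells expressing a copper-inducible Gal4–ROR gamma transactivation domain fusion. After 1 hr, copper sulfate is added to 700 uM final; luciferase is read 20 hr later.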
Coupling enz = inhibits coupling enzyme system, counter-screen for aldolase hits; coupling enzyme system counterscreen, AmpLite Red fluorescence; activity change, negative = inhibition, % at 58.2 µM, hits read low; actives 0.67% (n = 290,000); AID 2472; in the data active = activity change below about -30%
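Counterscreen of the coupled detection system alone, without aldolase: glyceraldehyde-3-phosphate coupling enzymes plus AmpLite Red readout. Compounds at 57.5 uM final, 10 min RT preincubation, 20 min RT reaction, fluorescence 525/598 nm.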
Of the large screens only hits and unclear results are named; the others gave an inactive call. Unless noted, calls follow the shape of the dose curve; as a rule, active = well fitted curve in the direction sought with a large enough effect; inconclusive = small, poorly fitted or top-dose-only effect, or another doubt; inactive = no such curve, though single readings can be large; an effect the other way counts as inactive or inconclusive.

COc1cc(-c2cc(C(=O)Nc3ccc(C)c(S(=O)(=O)N4CCOCC4)c3)c3ccccc3n2)cc(OC)c1OC	ELG1 DNA repair 2.06µM (no result: Gal4-VP16 FLuc, RORg inh, Coupling enz)
CN(Cc1cccc2cnccc12)C(=O)CCc1nnc(CCc2ccccc2)o1	Gal4-VP16 FLuc 20µM, RORg inh inconclusive
S=c1[nH]nc(-c2cccs2)n1C1CCCCC1	none
CC(=O)NCC(=O)N[C@H](CCC(=O)O)C(=O)O	none (no result: ELG1 DNA repair, TSHR antagonist)
CC(C)[C@@H]1CC[C@@H](C)C[C@@H]1P(=O)(c1ccccc1)c1ccccc1	none (no result: Gal4-VP16 FLuc, ELG1 DNA repair, RORg inh, Coupling enz)
COc1ccc(NC(=S)NCCc2c[nH]c3ccccc23)c(OC)c1	Gal4-VP16 FLuc inconclusive, ELG1 DNA repair inconclusive, RORg inh 7.9µM
CC1(C)CC(=O)c2sc(NC(=O)c3cccs3)nc2C1	Gal4-VP16 FLuc 5.6µM, ELG1 DNA repair inconclusive, RORg inh 5µM
Cc1onc(-c2ccccc2)c1C(=O)NCc1ccco1	none
O=[N+]([O-])c1cccc(NC(=S)NCCc2ccccc2)c1	Gal4-VP16 FLuc inconclusive, ELG1 DNA repair inconclusive
N#Cc1nc(Cc2ccccc2)oc1NCc1cccnc1	RORg inh inconclusive
O=C(c1ccc2c(=O)n(-c3ccccc3)c(=O)[nH]c2c1)N1CCN(c2ccc(F)cc2)CC1	ELG1 DNA repair inconclusive
Cc1cc(C)c2c(c1)/C(=N/NC(=S)Nc1ccc(F)cc1)CCC2	Gal4-VP16 FLuc 16µM, ELG1 DNA repair inconclusive
COc1cccc(-c2nnc(-c3ccc(C)o3)o2)c1	Gal4-VP16 FLuc inconclusive, ELG1 DNA repair inconclusive, RORg inh 11µM
CCn1c(-c2ccc(F)cc2)n[nH]c1=S	Gal4-VP16 FLuc 2µM, RORg inh 1.12µM
CCCc1nc2ccccc2c(=O)n1/N=C/c1ccc(O)cc1O	Gal4-VP16 FLuc 20µM, ELG1 DNA repair inconclusive, RORg inh inconclusive
Cc1cc(N/N=C/c2ccc(O)c(C)c2O)nc(-c2ccccc2O)n1	ELG1 DNA repair 2.91µM
Cc1ccc(-n2c(-c3ccncc3)n[nH]c2=S)cc1C	none
CSc1nc(-c2ccccc2)nc(C(C)C)n1	ELG1 DNA repair inconclusive (no result: Gal4-VP16 FLuc, RORg inh, Coupling enz)
CCCOc1ccc(-c2nc3c(c(=O)[nH]c(=O)n3Cc3ccccc3)n2CCO)cc1OCC	RORg inh inconclusive
C[C@@H]1C[C@H]2[C@H]3C[C@@H](F)C4=CC(=O)C=C[C@]4(C)[C@@]3(Cl)[C@@H](O)C[C@@]2(C)[C@@H]1C(=O)COC(=O)C(C)(C)C	none (no result: ELG1 DNA repair, TSHR antagonist)
COc1cc2[nH]c(=S)nc(NCc3cccc(Cl)c3)c2cc1OC	Gal4-VP16 FLuc 7.9µM, RORg inh 3.2µM
CC1(C)CC(N=C2C([N+](=O)[O-])=CC=C3C2=NC2(CCCCC2)N3O)CC(C)(C)N1	Coupling enz -38
C=CCNC(=S)N/N=C(\C)c1ccccn1	Gal4-VP16 FLuc 0.11µM, ELG1 DNA repair 0.18µM, RORg inh 0.028µM (no result: TSHR antagonist)
CC1CN(S(=O)(=O)c2ccc(NC(=O)c3cc(-c4ccccc4O)n[nH]3)cc2)CC(C)O1 (stereo not given)	ELG1 DNA repair 20µM, RORg inh inconclusive
CN(c1ccc(C(=O)N/N=C/c2cccc([N+](=O)[O-])c2)cc1)S(=O)(=O)c1ccccc1	ELG1 DNA repair inconclusive, RORg inh inconclusive
COC(=O)N1CCC2(CCN(Cc3ccc(C#N)cc3)CC2)CC1	RORg inh inconclusive (no result: ELG1 DNA repair, TSHR antagonist)
COc1ccc(C(=O)Nc2ccccc2C(=O)NC(Cc2ccc(O)cc2)C(=O)NNC(=O)c2ccncc2)cc1 (stereo not given)	none
O=C(OCc1nc2scc(-c3ccccc3)c2c(=O)[nH]1)c1cc(Cl)ccc1[N+](=O)[O-]	Gal4-VP16 FLuc inconclusive, RORg inh 11.2µM
O=C1Nc2c(Br)cccc2C1=O	ELG1 DNA repair inconclusive (no result: Gal4-VP16 FLuc, RORg inh, Coupling enz)
C/C(=N\N1CCN(Cc2ccc(Cl)cc2)CC1)c1ccc([N+](=O)[O-])cc1	Gal4-VP16 FLuc inconclusive, ELG1 DNA repair 16.4µM, RORg inh inconclusive
CC[C@@H]1/C=C(\C)C[C@H](C)C[C@H](OC)[C@H]2O[C@@](O)(C(=O)C(=O)N3CCCC[C@H]3C(=O)O[C@H](/C(C)=C/[C@@H]3CC[C@H](Cl)[C@H](OC)C3)[C@H](C)[C@@H](O)CC1=O)[C@H](C)C[C@@H]2OC	none (no result: ELG1 DNA repair, TSHR antagonist, Coupling enz)
CCOC(=O)c1c(NC(=O)C(NCCN(C)C)c2ccccc2)sc2c1CCCC2 (stereo not given)	Gal4-VP16 FLuc 11.2µM, RORg inh 3.55µM
Cc1ccc(NC(=S)N/N=C/c2c(C)nn(-c3ccccc3)c2N2CCCC2)cc1	Gal4-VP16 FLuc 0.1µM, RORg inh inconclusive
CCCCOCCCN1CC(=O)N2[C@@H](Cc3c([nH]c4ccccc34)C2(C)C)C1=O	ELG1 DNA repair 13µM, RORg inh inconclusive
COc1cc(OC)cc(-c2nnc3n2N=C(c2ccc(OC)c(OC)c2)CS3)c1	none (no result: ELG1 DNA repair, TSHR antagonist)
Cc1ccc2cc(CCNC(=O)c3cccc([N+](=O)[O-])c3)c(=O)[nH]c2c1C	ELG1 DNA repair 18.4µM
Cc1cc(Nc2ccc(Cl)cc2)nc(NCc2ccccc2)n1	Gal4-VP16 FLuc inconclusive, RORg inh inconclusive
CCC(=O)N1c2ccc(S(=O)(=O)NC3CCCCC3)cc2CC1C (stereo not given)	none
COc1ccc(N2CCN(C(=O)c3ccc4c(c3)[nH]c(=S)n3c5ccccc5nc43)CC2)cc1	none
CCC1CN(C(=O)NCc2ccccc2)c2ccccc2O1 (stereo not given)	TSHR antagonist -71.5, RORg inh inconclusive
CCOc1cc(/C=C/c2ccc3cccc([N+](=O)[O-])c3n2)ccc1O	none
COCc1cc(/C=N\NC(=O)COc2ccccc2)ccc1OC	none
COc1cc2c(C(=O)N3CCN(C)CC3)c(C)oc2cc1Br	none
CCn1c(SCC(=O)Nc2nccs2)nnc1-c1ccccn1	none (no result: Coupling enz)
C=CCn1c(O)c(N=NC(=S)Nc2ccc(OC)cc2)c2ccccc21	Gal4-VP16 FLuc 4µM, ELG1 DNA repair inconclusive, RORg inh 3.2µM
O=Cc1s/c(=N\S(=O)(=O)c2ccccc2)n(CCCCl)c1Cl	Gal4-VP16 FLuc inconclusive, ELG1 DNA repair inconclusive, TSHR antagonist -70.1, RORg inh 5.01µM
COc1ccc(N(C(=O)CCl)C(C(=O)NCCc2ccccc2)c2cccs2)cc1 (stereo not given)	Gal4-VP16 FLuc inconclusive, ELG1 DNA repair inconclusive, RORg inh 11.2µM
O=C(/C=C/NNC(=O)c1ccc(Cl)cc1)c1ccccc1	Gal4-VP16 FLuc inconclusive, RORg inh 11.2µM
N#C/C(=C/c1ccccc1[N+](=O)[O-])c1nnc2n1CCCCC2	none
